Results taken from PubChem BioAssay (NCATS).
Inconclusive results are not listed. Calls of active or inactive are those of the source. Unless noted, calls follow the shape of the dose curve; as a rule, active = well fitted curve in the direction sought with a large enough effect; inconclusive = small, poorly fitted or top-dose-only effect, or another doubt; inactive = no such curve, though single readings can be large; an effect the other way counts as inactive or inconclusive. Numbered stars: 1 amine (or outer) side, 2 acyl side, 3 side chain; on linkers, the order of the positions; unused ones are H or OH. Bridge positions count the residues as written; N and C are the ends. Square brackets hold non-standard residues; d marks the D form. Peptide text beside a SMILES is read from it. I, II: the chains in the order shown. Actinocin(9to1) = Cc1c2oc3c(C)ccc(C(=O)[*:1])c3nc-2c(C(=O)[*:2])c(N)c1=O; aThr = C[C@H](O)[C@H](N)C(=O)O; NMeV = CN[C@H](C(=O)O)C(C)C; Sar = CNCC(=O)O

Experiments:
[1] = target: Furin (Homo sapiens) (UniProt P09958); assay: Furin counterscreen qHTS for Zika virus inhibitors (AID 1347149);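 also: purified recombinant full-length human furin enzyme at 5 nM; fluorescence gain from furin cutting a BOC-RVRR-AMC peptide substrate over 15 min; top concentration of the series differs between compounds; nearly all actives have a fitted effect of over 70% in size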
Chain of Furin (Homo sapiens) (P09958 whole entry, looked up): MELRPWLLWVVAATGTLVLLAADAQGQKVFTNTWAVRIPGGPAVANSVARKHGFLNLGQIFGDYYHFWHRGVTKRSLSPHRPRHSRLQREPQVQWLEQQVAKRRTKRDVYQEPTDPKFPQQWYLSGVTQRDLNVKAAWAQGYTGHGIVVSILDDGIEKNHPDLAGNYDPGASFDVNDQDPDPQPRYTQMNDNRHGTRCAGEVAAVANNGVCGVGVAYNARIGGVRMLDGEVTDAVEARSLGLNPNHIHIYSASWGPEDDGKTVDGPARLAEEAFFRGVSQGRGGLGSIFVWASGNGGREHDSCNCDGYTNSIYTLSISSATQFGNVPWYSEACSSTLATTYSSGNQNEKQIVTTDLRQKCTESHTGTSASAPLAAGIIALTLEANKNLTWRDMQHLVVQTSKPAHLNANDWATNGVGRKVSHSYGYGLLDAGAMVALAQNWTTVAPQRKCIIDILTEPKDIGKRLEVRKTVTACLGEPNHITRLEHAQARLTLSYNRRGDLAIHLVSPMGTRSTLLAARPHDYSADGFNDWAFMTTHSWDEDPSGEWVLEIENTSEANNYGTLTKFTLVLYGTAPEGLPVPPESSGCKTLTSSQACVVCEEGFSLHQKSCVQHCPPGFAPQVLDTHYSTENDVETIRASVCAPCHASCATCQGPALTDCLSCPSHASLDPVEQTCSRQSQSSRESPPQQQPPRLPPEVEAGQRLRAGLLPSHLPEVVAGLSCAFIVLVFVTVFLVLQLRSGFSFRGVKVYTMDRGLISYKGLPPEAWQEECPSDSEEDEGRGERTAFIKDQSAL
Summary of the method: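 Counterscreen measures cleavage of 2 microM BOC-RVRR-AMC, below its ~15 microM Km, by 5 nM full-length human furin at pH 7.0 after a 15-min compound preincubation. Inhibition derives from the 15-min fluorescence increase at 37C.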

[2] = test system: Zika virus NS2B-NS3 protease (linked construct); assay: Confirmatory screen NINDS AMC qHTS for Zika virus inhibitors (AID 1347152); also: potency is read from the fitted curve at half-maximal effect; nearly all actives have a fitted effect of over 70% in size
Summary of the method: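 Linked NS2B-NS3 protease, 1 nM, in 10 mM Tris-HCl pH 8.0, 0.01% Tween 20; compounds preincubated 15 min at room temperature. Nle-KRR-AMC 10 microM (Km 18.3 µM); 15-min fluorescence change (340/450 nm) fitted to 4-parameter Hill.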

[3] = ZIKV-mCherry secondary qHTS for Zika virus inhibitors (AID 1347158); also: top concentration of the series differs between compounds
Summary of the method: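 This orthogonal imaging screen measured ZIKV-mCherry infection of Vero cells exposed to compound, MOI 1, 48-72 h. Percent infection came from segmented nuclei scored mCherry-positive above 3 SD of negative controls.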

[4] = Confirmatory screen NINDS Rhodamine qHTS for Zika virus inhibitors (AID 1347161); also: potency is read from the fitted curve at half-maximal effect; nearly all actives have a fitted effect of over 60% in size
Summary of the method: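 qHTS dose-response: 25 nM linked protease, pH 8.0 Tris/Tween buffer, cpd titration, 15 min RT preinc, 1.5 microM Rhod110 peptide, 15 min reaction (~15% conversion), Ex480/Em540; 4-parameter Hill fit.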

[5] = test system: Zika virus NS2B-NS3 protease (linked); assay: 384 well plate NINDS AMC confirmatory qHTS for Zika virus inhibitors (AID 1347163); also: nearly all actives have a fitted effect of over 50% in size; also: potency is read from the fitted curve at half-maximal effect
Summary of the method: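 Enzyme (5, 30 or 60 nM final) first met test compounds for ~15 min. The AMC-tagged peptide Ac-VKTGKR-AMC followed at 30 microM. Fluorescence was then recorded at 25 min and scaled against no-enzyme and no-inhibitor wells.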

[6] = test system: Zika virus NS2B-NS3 protease (linked construct); assay: 384 well plate NINDS Rhodamine confirmatory qHTS for Zika virus inhibitors (AID 1347164);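 also: fluorescence from protease cleavage of Ac-LKRR-rhodamine 110 substrate; potency is read from the fitted curve at half-maximal effect; nearly all actives have a fitted effect of over 65% in size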
Summary of the method: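 Linked NS2B-NS3 protease (final 5, 30 or 60 nM) preincubated ~15 minutes with compounds, then 10 microM Ac-LKRR-Rhodamine 110 added. Fluorescence (485/538 nm) read after 25 minutes at room temperature, normalized to no-enzyme and no-inhibitor controls.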

[7] = Tertiary RLuc qRT-PCR qHTS assay for Zika virus inhibitors (AID 1347169); also: nearly all actives have a fitted effect of over 55% in size; also: potency is read from the fitted curve at half-maximal effect
Summary of the method: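 Vero cells (1,000/well) infected with recombinant ZIKV-RLuc (Cambodian) at MOI 1-2 after compound addition, 48-72 hrs at 37 degrees C. Live-cell Renilla luciferase substrate added; luminescence read after 1-1.5 hrs.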

[8] = test system: Zika virus NS2B-NS3 protease (unlinked complex); assay: Confirmatory screen GU AMC qHTS for Zika virus inhibitors (AID 1347153); also: nearly all actives have a fitted effect of over 70% in size
Summary of the method: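 Noncovalent NS2B hydrophilic domain/NS3 protease complex (25 nM) in 10 mM Tris-HCl pH 8.0, 0.01% Tween 20 was preincubated 15 min at room temperature with compounds. Then 10 µM AMC substrate (Km 18.3 µM) was added; fluorescence was read over 15 min and fitted to a 4-parameter Hill equation.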

[9] = test system: Zika virus NS2B-NS3 protease (unlinked); assay: Optimization of GU AMC qHTS for Zika virus inhibitors: Unlinked NS2B-NS3 protease assay (AID 1347151); also: nearly all actives have a fitted effect of over 80% in size; also: potency is read from the fitted curve at half-maximal effect
Summary of the method: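 Noncovalent NS2B hydrophilic domain–NS3 protease complex (25 nM final) in 10 mM Tris-HCl pH 8.0, 0.01% Tween 20; AMC substrate, room temperature 15 min (~20% conversion); fluorescence change normalized, 4-parameter Hill fit.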

[10] = Vero cells viability qHTS for Zika virus inhibitors (AID 1347167); also: potency is read from the fitted curve at half-maximal effect
Summary of the method: (§1)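 Luminescent ATP readout (CellTiter Glo) after 30 min at 37 degrees C gives viability; cells in DMEM + 4% FBS were treated 24 to 48 hours with compound, following overnight attachment.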

[11] = test system: Zika virus NS2B-NS3 protease; assay: Primary screen GU AMC qHTS for Zika virus inhibitors (AID 1347154); also: nearly all actives have a fitted effect of over 70% in size
Summary of the method: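 Fluorogenic AMC-substrate cleavage by noncovalent NS2B-NS3 protease complex (25 nM, pH 8.0 Tris buffer with Tween 20) followed for 15 minutes at room temperature (~20% conversion). Percent inhibition from ex340/em450 signal change, fitted by 4-parameter Hill equation.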

[12] = Primary qHTS for small molecule stabilizers of the endoplasmic reticulum resident proteome: Secreted ER Calcium Modulated Protein (SERCaMP) assay (AID 1508630)
Summary of the method: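 The SH-SY5Y reporter protocol was run at 3 concentrations up to 38.3 uM (primary) or 11 concentrations (follow-up): 16 h compound, 100 nM thapsigargin for 4 h, then extracellular luciferase luminescence.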

[13] = target: Cytochrome P450 1A2 (Homo sapiens) (UniProt P05177); assay: p450-cyp1a2 (AID 410; calls by dose curve)
Chain of Cytochrome P450 1A2 (Homo sapiens) (P05177 whole entry, looked up): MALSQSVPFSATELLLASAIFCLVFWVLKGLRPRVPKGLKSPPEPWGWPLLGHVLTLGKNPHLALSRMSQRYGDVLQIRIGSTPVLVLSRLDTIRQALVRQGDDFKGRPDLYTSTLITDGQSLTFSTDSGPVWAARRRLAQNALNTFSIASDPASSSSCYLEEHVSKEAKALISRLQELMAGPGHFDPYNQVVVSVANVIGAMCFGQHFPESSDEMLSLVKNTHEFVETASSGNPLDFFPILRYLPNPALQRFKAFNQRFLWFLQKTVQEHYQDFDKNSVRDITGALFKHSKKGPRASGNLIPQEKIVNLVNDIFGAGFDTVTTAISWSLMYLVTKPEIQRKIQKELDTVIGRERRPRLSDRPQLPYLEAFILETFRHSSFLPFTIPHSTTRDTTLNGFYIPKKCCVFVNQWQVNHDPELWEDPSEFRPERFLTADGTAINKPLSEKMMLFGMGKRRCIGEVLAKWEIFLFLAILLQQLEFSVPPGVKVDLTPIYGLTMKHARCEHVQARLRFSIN
Summary of the method: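 Read-out is luminescence from luciferin produced by CYP1A2 demethylation of Luciferin-ME (100uM, at Km). Detection reagent stopped the 60 min NADPH-dependent reaction; signals were normalized to 57 uM furafylline.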

[14] = target: Glucocorticoid receptor (Homo sapiens) (UniProt P04150); assay: GR-EFC Redistribution (AID 451; calls by dose curve; also: potency is read from the fitted curve at half-maximal effect); conditions: CHO-K1 GR-EFC translocation, beta-gal luminescence, 2 h
Chain of Glucocorticoid receptor (Homo sapiens) (P04150 whole entry, looked up, the tested form may be a part): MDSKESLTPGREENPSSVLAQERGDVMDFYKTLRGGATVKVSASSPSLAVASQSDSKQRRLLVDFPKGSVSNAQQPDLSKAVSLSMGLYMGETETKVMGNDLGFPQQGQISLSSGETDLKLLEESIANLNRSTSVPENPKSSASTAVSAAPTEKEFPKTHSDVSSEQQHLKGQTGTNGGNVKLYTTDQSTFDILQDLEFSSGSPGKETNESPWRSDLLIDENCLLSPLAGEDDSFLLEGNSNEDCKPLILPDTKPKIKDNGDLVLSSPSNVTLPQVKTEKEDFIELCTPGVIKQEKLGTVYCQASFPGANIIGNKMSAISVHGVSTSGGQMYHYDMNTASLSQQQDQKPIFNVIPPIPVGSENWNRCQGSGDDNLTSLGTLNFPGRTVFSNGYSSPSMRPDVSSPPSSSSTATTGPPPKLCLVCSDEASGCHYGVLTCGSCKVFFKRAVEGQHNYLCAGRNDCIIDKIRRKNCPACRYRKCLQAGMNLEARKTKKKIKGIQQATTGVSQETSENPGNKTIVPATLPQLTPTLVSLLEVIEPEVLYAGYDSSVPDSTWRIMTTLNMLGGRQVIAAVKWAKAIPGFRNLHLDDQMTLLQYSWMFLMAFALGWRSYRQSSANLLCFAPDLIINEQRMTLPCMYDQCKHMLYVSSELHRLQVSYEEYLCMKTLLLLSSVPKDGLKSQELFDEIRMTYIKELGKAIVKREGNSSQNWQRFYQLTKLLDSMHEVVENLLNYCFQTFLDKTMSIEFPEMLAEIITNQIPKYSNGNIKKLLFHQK
Summary of the method: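 Translocation of GR-ED fusion to nuclear EA restores b-gal, read by luminescence after 1 h room-temperature detection. Engineered CHO-K1 biosensor cells, 1,000/well, exposed 2 h at 37 C to titrations up to 46 uM final.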

[15] = target: Mitogen-activated protein kinase 10 (Mus musculus) (UniProt Q61831); assay: JNK3 AlphaScreen Assay (AID 530; active = well fitted curve in either direction with a large enough effect, not every such curve was filed as active;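 also: kinase came from lysate of stimulated human HepG2 cells; signal reports phosphorylation of biotinylated GST-cJun 1-79 at Ser73 with 10 µM ATP; series mostly up to about 57 µM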)
Summary of the method: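 Kinase buffer: 20 mM Tris-HCl pH 7.6, 10 mM MgCl2, 1 mM DTT, 0.1 mM Na3VO4, 0.01% Tween-20; ATP 10 uM. Substrate biotin-GST-cJun(1-79), enzyme from activated HepG2 lysates. Detection by Ser73 phospho-antibody AlphaScreen.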

[16] = target: Cytochrome P450 3A4 (Homo sapiens) (UniProt P08684); assay: qHTS Assay for Activators of Cytochrome P450 3A4 (AID 885); also: nearly all actives have a fitted effect of over 65% in size
Chain of Cytochrome P450 3A4 (Homo sapiens) (P08684 whole entry, looked up): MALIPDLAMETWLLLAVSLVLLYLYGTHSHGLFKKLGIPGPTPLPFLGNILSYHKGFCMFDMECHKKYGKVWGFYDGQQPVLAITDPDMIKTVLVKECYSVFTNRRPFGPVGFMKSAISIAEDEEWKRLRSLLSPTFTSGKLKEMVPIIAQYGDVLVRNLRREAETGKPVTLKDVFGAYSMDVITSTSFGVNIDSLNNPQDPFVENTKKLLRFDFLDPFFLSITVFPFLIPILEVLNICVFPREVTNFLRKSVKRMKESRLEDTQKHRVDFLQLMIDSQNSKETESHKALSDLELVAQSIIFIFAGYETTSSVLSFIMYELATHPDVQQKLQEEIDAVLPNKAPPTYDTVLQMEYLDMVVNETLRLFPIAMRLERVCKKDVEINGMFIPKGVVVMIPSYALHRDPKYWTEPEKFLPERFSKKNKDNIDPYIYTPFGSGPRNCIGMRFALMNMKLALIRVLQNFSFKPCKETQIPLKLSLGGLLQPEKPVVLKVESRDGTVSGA
Summary of the method: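 CYP3A4 activity: Luciferin-PPXE O-dealkylation, 25uM substrate, 200mM KPO4, RT throughout. Read-out is luciferase luminescence; higher values reflect activation.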

[17] = target: DNA dC->dU-editing enzyme APOBEC-3G (Homo sapiens) (UniProt Q9HC16); assay: qHTS for inhibitors of Vif-A3G interactions: Validation (AID 588379)
Chain of DNA dC->dU-editing enzyme APOBEC-3G (Homo sapiens) (Q9HC16 whole entry, looked up): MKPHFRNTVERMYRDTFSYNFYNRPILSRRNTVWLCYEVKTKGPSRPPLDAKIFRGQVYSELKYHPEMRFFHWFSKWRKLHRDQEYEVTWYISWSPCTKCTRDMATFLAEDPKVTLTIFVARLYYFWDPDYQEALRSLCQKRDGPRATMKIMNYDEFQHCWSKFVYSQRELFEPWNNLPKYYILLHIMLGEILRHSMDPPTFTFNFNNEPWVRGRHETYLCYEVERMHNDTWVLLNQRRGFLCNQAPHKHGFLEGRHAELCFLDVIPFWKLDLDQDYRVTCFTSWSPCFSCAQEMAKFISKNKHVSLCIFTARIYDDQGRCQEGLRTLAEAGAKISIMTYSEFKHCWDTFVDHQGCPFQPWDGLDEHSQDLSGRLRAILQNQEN
Summary of the method: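 Yellow fluorescence (Ex 488, Em 500-530) of Vif-coexpressing HeLa A3G-eYFP cells, scanned by Acumen cytometer, reports blocked A3G degradation. Cells plated at 700/well overnight at 37 deg C before compound addition, then a further overnight compound incubation at 37 deg C.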

[18] = HepG2 cells viability qHTS for Zika virus inhibitors (AID 1347168)
Summary of the method: as §1

Measured: Potency

CC(=O)C(N=Nc1ccc(S(=O)(=O)Nc2ccccn2)cc1)C(=O)Nc1ccc(Cl)cc1 (centres undefined)
active: [2] 44.7 µM | [4] 20 µM | [5] 22.4 µM | [6] 25.1 µM
inactive: [1] | [3] | [7]

COC(=O)[C@H](Cc1ccc(OC)cc1)NC(=O)[C@H]1CN(S(=O)(=O)c2ccccc2)CCN1S(=O)(=O)c1ccccc1
inactive: [1] | [8] | [7]

Oc1cc2ccccc2c2ccccc12
inactive: [1] | [3] | [5]
active: [9] 44.1 µM | [6] 447 µM | [10] 19 µM | [7] 6.02 µM

O=C(O)COc1ccc(-c2nccc3c2C(=O)N(Cc2cccc(C(F)(F)F)c2)CC(CNC(=O)c2cccc(Cl)c2)O3)cc1 (centres undefined)
inactive: [1] | [5] | [7]
active: [8] 49.4 µM | [6] 22.4 µM

C[C@H]1O[C@@H](O[C@H]2[C@@H](O)C[C@H](O[C@H]3[C@@H](O)C[C@H](O[C@H]4CC[C@]5(C)C6C[C@@H](O)[C@]7(C)[C@@H](C8=CC(=O)OC8)CC[C@]7(O)C6CC[C@@H]5C4)O[C@@H]3C)O[C@@H]2C)C[C@H](O)[C@@H]1O (some centres undefined)
active: [7] 0.294 µM
inactive: [1] | [9] | [11] | [10] | [12]

Cc1c2oc3c(C)ccc(C(=O)N[C@@H]4C(=O)N[C@@H](C(C)C)C(=O)N5CCC[C@@H]5C(=O)N(C)CC(=O)N(C)[C@@H](C(C)C)C(=O)O[C@H]4C)c3nc-2c(C(=O)N[C@@H]2C(=O)N[C@@H](C(C)C)C(=O)N3CCC[C@@H]3C(=O)N(C)CC(=O)N(C)[C@@H](C(C)C)C(=O)O[C@H]2C)c(N)c1=O (I: [aThr]V[dP][Sar][NMeV] / II: [aThr]V[dP][Sar][NMeV]; ester I:1-I:C, II:1-II:C; linker I:N-II:N via Actinocin(9to1))
inactive: [13] | [14] > 46 µM | [15] | [16] | [17] | [1] | [11] | [10] | [18] | [12]
active: [9] 27.1 µM
